Data as given in ChEMBL document CHEMBL1961873, “Compounds: GSK PKIS; Assays: Nanosyn kinase panel” (2012).

Key:
[1] = target: Casein kinase I isoform gamma-2 (Homo sapiens) (UniProt P78368); details: at 1 µM
[2] = target: Casein kinase I isoform gamma-3 (Homo sapiens) (UniProt Q9Y6M4); details: at 0.1 µM
[3] = target: Casein kinase I isoform gamma-3 (Homo sapiens) (UniProt Q9Y6M4); details: at 1 µM
[4] = target: Cyclin-dependent kinase 1 (Homo sapiens) (UniProt P06493); details: at 0.1 µM
[5] = target: Cyclin-dependent kinase 1 (Homo sapiens) (UniProt P06493); details: at 1 µM
[6] = target: Cyclin-dependent kinase 2 (Homo sapiens) (UniProt P24941); details: at 0.1 µM
[7] = target: Cyclin-dependent kinase 2 (Homo sapiens) (UniProt P24941); details: at 1 µM
[8] = target: Cyclin-dependent kinase 2 (Homo sapiens) (UniProt P24941); details: at 0.1 µM; remark: listed apart in the source
[9] = target: Cyclin-dependent kinase 2 (Homo sapiens) (UniProt P24941); details: at 1 µM; remark: listed apart in the source
[10] = target: CDK3/Cyclin E (Homo sapiens) (UniProt P24864+Q00526); details: at 0.1 µM;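 note: reported percentages are mean inhibition values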
CDK3/Cyclin E (Homo sapiens), sequence (P24864 whole entry, looked up): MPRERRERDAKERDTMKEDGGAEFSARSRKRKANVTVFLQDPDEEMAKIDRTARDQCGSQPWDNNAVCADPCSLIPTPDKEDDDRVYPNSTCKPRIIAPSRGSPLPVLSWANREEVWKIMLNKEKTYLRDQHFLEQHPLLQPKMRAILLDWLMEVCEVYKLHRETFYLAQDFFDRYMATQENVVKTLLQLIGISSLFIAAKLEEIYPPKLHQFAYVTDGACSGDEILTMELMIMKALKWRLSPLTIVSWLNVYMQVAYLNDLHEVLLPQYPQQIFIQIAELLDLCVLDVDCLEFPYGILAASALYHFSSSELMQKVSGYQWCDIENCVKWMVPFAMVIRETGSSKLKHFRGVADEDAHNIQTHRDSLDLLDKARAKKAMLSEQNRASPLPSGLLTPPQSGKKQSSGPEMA
CDK3/Cyclin E (Homo sapiens), sequence (Q00526 whole entry, looked up): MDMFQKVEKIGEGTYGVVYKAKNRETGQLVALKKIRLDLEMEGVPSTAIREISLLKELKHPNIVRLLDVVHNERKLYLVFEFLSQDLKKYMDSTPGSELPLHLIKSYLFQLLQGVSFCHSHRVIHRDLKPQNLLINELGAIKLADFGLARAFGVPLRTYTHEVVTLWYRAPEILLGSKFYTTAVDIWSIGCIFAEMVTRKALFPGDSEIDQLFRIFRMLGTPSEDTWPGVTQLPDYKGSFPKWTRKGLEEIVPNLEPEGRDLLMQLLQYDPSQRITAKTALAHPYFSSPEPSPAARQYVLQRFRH

Cyclin-dependent kinase 1 (Homo sapiens), sequence (P06493 whole entry, looked up): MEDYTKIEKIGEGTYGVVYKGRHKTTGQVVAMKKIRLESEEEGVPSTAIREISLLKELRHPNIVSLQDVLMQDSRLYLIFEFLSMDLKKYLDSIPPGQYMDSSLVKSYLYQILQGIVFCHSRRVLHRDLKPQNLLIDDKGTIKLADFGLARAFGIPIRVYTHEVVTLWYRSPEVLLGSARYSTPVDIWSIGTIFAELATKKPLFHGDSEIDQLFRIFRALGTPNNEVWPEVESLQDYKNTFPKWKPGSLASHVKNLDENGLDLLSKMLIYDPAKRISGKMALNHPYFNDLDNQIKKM
Casein kinase I isoform gamma-3 (Homo sapiens), sequence (Q9Y6M4 whole entry, looked up, canonical isoform): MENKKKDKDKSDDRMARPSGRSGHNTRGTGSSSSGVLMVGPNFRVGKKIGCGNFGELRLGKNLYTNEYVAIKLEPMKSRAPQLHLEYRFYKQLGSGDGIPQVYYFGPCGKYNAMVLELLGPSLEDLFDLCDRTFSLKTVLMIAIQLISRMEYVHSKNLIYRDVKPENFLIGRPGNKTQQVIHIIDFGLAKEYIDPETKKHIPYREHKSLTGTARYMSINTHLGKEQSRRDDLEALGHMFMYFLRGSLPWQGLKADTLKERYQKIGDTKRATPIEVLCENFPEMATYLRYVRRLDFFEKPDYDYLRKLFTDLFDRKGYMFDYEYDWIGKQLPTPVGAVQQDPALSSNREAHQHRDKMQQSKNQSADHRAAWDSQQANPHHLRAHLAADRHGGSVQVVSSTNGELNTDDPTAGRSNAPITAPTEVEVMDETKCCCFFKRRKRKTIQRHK
Casein kinase I isoform gamma-2 (Homo sapiens), sequence (P78368 whole entry, looked up, canonical isoform): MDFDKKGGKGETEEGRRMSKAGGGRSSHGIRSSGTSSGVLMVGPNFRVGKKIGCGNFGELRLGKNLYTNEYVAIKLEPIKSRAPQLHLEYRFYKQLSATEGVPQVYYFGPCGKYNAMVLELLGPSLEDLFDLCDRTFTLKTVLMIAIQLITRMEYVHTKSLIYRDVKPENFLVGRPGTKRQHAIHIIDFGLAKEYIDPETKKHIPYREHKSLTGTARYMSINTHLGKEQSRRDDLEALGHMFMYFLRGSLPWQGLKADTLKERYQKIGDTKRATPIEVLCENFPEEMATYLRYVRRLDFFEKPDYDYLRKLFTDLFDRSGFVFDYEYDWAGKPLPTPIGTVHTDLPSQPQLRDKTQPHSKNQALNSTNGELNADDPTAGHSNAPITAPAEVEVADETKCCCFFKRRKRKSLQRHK

SMILES	inhibition [1]	inhibition [2]	inhibition [3]	inhibition [4]	inhibition [5]	inhibition [6]	inhibition [7]	inhibition [8]	inhibition [9]	inhibition [10]
CCn1c(-c2nonc2N)nc2c(C#CC(C)(C)O)nc(CN3CCCC3)cc21	0.03%	-1.33%	0.33%	1.45%	2%	2.04%	-0.71%	0.5%	1.53%	2.36%
N#Cc1c(NC(=O)c2cccc3ccccc23)sc2c1CCCC2	3.02%	2.06%	2.66%	1.07%	5.24%	4.98%	0.97%	5.24%	6.76%	2.56%
c1cnn2ncc(-c3ccnc(Nc4ccc5c(c4)OCCO5)n3)c2c1	46.9%	6.57%	38%	71.3%	92.9%	65.5%	86.1%	73.6%	–	36.9%
CCn1c(-c2nonc2N)nc2c(C#CC(C)(C)O)nc(OC[C@@H](N)c3ccccc3)cc21	2.82%	-1.72%	1.57%	-0.31%	-0.33%	0.3%	5.96%	-0.8%	1.32%	-0.42%
O=C1Nc2ccc(C(=O)c3ccco3)cc2C1=Cc1cc(Cl)c(O)c(Cl)c1	5.46%	1.18%	6.13%	2.24%	7.36%	2.59%	19.3%	4.71%	15.7%	0.83%
Cc1cccc(-c2n[nH]cc2-c2ccc3ncccc3n2)n1	0.49%	0.08%	1.59%	0.3%	2.06%	0.57%	-1.61%	0.23%	0.63%	0.85%
Fc1cccc(COc2ccc(Nc3ncnc4cc(-c5ccc[nH]5)sc34)cc2Cl)c1	-1.46%	-2.89%	-1.56%	-1.89%	1.88%	-1.97%	-1.57%	-0.46%	2.07%	3.58%
CCn1c(-c2nonc2N)nc2ccncc21	0.81%	-0.09%	1.21%	0.77%	1.88%	1.3%	4.47%	1.11%	4.8%	2.26%
CNC(=O)c1cncc(/C=C/c2c(Cl)cccc2Cl)c1	7.62%	1.61%	4.59%	-1.13%	-0.82%	0.92%	-0.22%	-0.41%	3.85%	-4.75%
COc1ccc(COc2ccc(Cc3cnc(N)nc3N)cc2OC)cc1	0.05%	-0.67%	0.85%	1.89%	1.42%	–	–	–	–	2.3%
COc1ccccc1Nc1ncc(-c2ccccc2)o1	3.85%	3.77%	5.78%	–	0.64%	2.24%	3.34%	1.7%	4.15%	-1.03%
NC(=O)c1ccc(-c2nc(-c3ccccn3)c(-c3ccc4c(c3)OCO4)[nH]2)cc1	3.29%	1.05%	5.91%	0.26%	2.49%	–	–	–	–	3.35%
CS(=O)(=O)CCNCc1ccc(-c2ccc3ncnc(Nc4ccc(OCc5cccc(F)c5)c(C(F)(F)F)c4)c3c2)o1	3.77%	2.34%	1.71%	-0.13%	2%	5.89%	-0.79%	1.93%	3.21%	2.34%
Cn1cc(C=C2C(=O)Nc3cccnc32)c2ccccc21	3.63%	1.67%	5.3%	4.27%	7.4%	2.66%	3.89%	7.44%	8.9%	10.7%
CCn1c(-c2nonc2N)nc2c(N3CCCC3)nccc21	-0.7%	-0.94%	-0.62%	0.79%	2.89%	1%	–	0.81%	5.24%	0.91%
Nc1ncnc2occ(-c3ccc(NC(=O)Nc4cccc(C(F)(F)F)c4)cc3)c12	7.31%	3.11%	10.3%	-0.24%	4.91%	2.4%	8.86%	4.68%	10.8%	2.04%
Nc1nc(-c2ccc3c(c2)C(=Cc2cc(Br)c(O)c(Br)c2)C(=O)N3)cs1	-0.74%	-2.56%	0.95%	0.71%	–	1.38%	-0.83%	-0.42%	2.91%	0.55%
CCCN1CCC=C(c2ccc(Nc3nc(Nc4ccccc4C(N)=O)c4cc[nH]c4n3)c(C)c2)C1	–	36.1%	69.3%	2.18%	7.53%	5.19%	22.5%	3.79%	28.3%	-2.97%
COC(=O)Nc1nc2cc(Oc3cccc(NC(=O)Nc4cc(C(F)(F)F)ccc4F)c3)ccc2[nH]1	-0.35%	-2.32%	-1.3%	2.66%	0.7%	0.37%	-0.89%	0.62%	1.21%	-0.22%
NS(=O)(=O)c1ccc(N/N=C2\C(=O)Nc3ccc(C(=O)NCCc4c[nH]cn4)cc32)cc1	9.23%	5.54%	16.4%	30.1%	76.1%	–	–	–	–	26.9%
COc1ccc(-c2nn3ncccc3c2-c2ccnc(Nc3ccc(Cl)c(C(F)(F)F)c3)n2)cc1	1.48%	2.03%	0.7%	0.45%	0.2%	1.46%	-2.2%	1.44%	1.76%	1.87%
NS(=O)(=O)c1cccc(-c2ccc3c(NC(=O)C4CC4)n[nH]c3c2)c1	-1.38%	-0.89%	2.47%	0.37%	1.15%	0.27%	-6.96%	0.15%	3.36%	0.71%
CN1CCC(C(=O)Nc2n[nH]c3nnc(-c4ccccc4)cc23)CC1	6.16%	2.15%	4.71%	1.44%	9.39%	1.83%	5.99%	5.55%	7.79%	5.12%
NCc1ccc(-c2nc(-c3ccc(Cl)c(O)c3)c(-c3ccncc3)[nH]2)cc1	2.74%	0.3%	3.09%	1.68%	3.12%	1.79%	0.56%	1.58%	2.98%	0.9%
CCn1c(-c2nonc2N)nc2cncc(C(=O)N3CC[C@H](N)C3)c21	3.73%	2.49%	2.9%	0.41%	–	2.14%	-1.11%	2.3%	5.5%	5.34%
Cc1ccc(C(=O)NC2CCCCC2)cc1-c1ccc(C(=O)NCC2CC2)cc1	2.68%	2.21%	2.73%	0.67%	0.28%	0.88%	7.52%	2.63%	3.98%	2.34%
COc1cc2ncn(-c3cc(O[C@@H](C)c4ccccc4Cl)c(C(N)=O)s3)c2cc1OC	5.19%	3.46%	3.53%	-0.28%	2.69%	–	–	–	–	-0.85%
COC(=O)Nc1nc2cc(Oc3ccc(NC(=O)Nc4cccc(C(=O)O)c4)cc3)ccc2[nH]1	-2.28%	-2.29%	-0.39%	-2.2%	0.34%	-1.03%	4.44%	1.71%	1.67%	1.76%
